Measurements as given in PMC7862700, “An all-to-all approach to the identification of sequence-specific readers for epigenetic DNA modifications on cytosine”.

Legend:
Assay in all cases: DAPPL (digital affinity profiling via proximity ligation, sequencing); 10 mM Tris-HCl pH 7.5, 50 mM NaCl, 1 mM DTT, 4% glycerol, room temperature, 30 min; GST-TFs on glutathione beads, 16-mer random dsDNA library, 0.1% formaldehyde crosslink after washing; high values mean tight binding
FLI1 = molecular target: T1, FLI1 (Homo sapiens, UniProt Q01543 1-452); conditions: protein: recombinant; tags: N-terminal GST; dsDNA, one strand shown
T1 sequence: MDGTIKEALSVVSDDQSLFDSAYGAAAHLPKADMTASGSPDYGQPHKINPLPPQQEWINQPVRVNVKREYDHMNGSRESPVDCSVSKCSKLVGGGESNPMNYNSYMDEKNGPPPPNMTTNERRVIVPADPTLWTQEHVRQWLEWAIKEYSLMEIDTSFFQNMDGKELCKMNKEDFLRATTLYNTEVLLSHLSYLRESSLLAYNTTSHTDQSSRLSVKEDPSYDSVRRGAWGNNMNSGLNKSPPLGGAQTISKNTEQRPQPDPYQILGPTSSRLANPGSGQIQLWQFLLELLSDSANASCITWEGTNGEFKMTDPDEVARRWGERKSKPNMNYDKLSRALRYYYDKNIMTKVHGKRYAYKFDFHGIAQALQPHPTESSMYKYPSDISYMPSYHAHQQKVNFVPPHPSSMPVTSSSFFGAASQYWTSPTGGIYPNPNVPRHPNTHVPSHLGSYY
Outline: (§1)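 Sequencing on an Illumina NextSeq500 followed washing, crosslinking with 0.1% formaldehyde, proximity ligation (BsaI/T4 ligase, 1 h, 37 °C) and PCR amplification of pools that had been incubated for 30 min at room temperature with 200 nmole of a random double-stranded 16-mer DNA library in Tris/NaCl/DTT/glycerol buffer. Each pool held DNA-barcoded human transcription factors, expressed in yeast as GST fusions and captured on glutathione beads, plus a tag-only sample. Binding signal is a hexamer's read frequency for a factor divided by its frequency in the tag-only sample.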

ELK1 = molecular target: T2, ELK1 (Homo sapiens, UniProt P19419 1-428); conditions: protein: recombinant; tags: N-terminal GST; dsDNA, one strand shown
T2 sequence: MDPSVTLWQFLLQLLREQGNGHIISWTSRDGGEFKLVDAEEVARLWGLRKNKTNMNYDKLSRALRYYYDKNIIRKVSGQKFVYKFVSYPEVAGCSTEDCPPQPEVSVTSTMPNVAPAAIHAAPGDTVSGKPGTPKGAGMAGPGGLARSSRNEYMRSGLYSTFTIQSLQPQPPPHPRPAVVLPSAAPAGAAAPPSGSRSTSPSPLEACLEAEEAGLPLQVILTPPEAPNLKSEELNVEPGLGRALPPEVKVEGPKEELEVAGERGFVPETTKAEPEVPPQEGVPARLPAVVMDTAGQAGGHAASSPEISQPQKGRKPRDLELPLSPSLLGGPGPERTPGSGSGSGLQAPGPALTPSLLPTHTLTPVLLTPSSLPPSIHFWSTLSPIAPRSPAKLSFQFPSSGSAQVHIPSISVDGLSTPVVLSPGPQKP
Outline: as §1

GABPA = molecular target: T3, GABPA (Homo sapiens, UniProt Q06546 1-454); conditions: protein: recombinant; tags: N-terminal GST; dsDNA, one strand shown
T3 sequence: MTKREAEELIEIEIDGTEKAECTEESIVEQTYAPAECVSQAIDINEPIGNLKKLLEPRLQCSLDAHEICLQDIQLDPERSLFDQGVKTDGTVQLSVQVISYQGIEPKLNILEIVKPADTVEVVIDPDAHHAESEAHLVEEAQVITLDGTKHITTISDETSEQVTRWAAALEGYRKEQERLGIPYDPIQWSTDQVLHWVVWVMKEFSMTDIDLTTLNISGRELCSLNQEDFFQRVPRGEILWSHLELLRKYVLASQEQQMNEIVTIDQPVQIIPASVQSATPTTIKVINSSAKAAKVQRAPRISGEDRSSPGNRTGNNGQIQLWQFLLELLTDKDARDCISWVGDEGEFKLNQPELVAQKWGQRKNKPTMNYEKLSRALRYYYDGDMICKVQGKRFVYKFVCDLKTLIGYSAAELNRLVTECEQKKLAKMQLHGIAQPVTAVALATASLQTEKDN
Outline: as §1

ERG = molecular target: T4, ERG (Homo sapiens, UniProt P11308 1-479); conditions: protein: recombinant; tags: N-terminal GST; dsDNA, one strand shown
T4 sequence: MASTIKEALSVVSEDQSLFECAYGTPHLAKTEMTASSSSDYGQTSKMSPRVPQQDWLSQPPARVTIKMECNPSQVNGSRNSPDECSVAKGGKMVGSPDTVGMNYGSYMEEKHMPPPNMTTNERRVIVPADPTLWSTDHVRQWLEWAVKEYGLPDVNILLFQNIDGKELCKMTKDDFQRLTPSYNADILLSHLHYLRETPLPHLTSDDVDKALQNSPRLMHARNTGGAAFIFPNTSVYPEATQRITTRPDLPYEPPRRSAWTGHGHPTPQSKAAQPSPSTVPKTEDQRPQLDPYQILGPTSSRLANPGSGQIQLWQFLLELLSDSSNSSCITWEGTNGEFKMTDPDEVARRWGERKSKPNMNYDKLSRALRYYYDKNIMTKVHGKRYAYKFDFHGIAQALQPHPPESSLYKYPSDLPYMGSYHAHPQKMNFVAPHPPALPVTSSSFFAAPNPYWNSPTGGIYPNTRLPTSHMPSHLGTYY
Outline: as §1

ELF1 = ELF1 (Homo sapiens, UniProt P32519 1-619); conditions: protein: recombinant; tags: N-terminal GST; dsDNA, one strand shown
Sequence of ELF1 (P32519 whole entry): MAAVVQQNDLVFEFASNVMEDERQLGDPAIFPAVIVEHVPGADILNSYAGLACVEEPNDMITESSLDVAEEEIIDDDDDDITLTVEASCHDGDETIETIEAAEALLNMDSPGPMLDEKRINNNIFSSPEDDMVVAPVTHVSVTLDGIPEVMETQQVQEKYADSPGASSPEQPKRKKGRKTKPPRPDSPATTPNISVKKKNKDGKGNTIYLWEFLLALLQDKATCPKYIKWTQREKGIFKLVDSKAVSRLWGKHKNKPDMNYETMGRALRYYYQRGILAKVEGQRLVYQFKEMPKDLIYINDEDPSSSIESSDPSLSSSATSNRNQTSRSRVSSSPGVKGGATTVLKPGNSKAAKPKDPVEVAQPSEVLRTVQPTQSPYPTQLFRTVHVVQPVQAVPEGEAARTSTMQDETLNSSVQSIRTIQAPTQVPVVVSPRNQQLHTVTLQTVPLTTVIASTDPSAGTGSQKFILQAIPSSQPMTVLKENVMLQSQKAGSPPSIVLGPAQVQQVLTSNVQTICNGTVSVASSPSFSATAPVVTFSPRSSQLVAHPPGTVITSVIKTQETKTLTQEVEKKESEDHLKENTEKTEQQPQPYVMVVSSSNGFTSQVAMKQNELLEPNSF
Outline: as §1

EHF = molecular target: T5, EHF (Homo sapiens, UniProt Q9NZC4 1-300); conditions: protein: recombinant; tags: N-terminal GST; dsDNA, one strand shown
T5 sequence: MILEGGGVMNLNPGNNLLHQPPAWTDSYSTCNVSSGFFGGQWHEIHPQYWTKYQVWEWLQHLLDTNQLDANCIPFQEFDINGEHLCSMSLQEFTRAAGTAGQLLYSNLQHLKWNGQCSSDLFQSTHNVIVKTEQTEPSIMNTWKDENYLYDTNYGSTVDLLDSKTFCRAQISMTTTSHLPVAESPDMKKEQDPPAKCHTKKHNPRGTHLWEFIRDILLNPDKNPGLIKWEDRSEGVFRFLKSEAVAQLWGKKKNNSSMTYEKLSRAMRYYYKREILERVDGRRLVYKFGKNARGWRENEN
Outline: as §1

SPI1 = SPI1 (Homo sapiens, UniProt P17947 1-270); conditions: protein: recombinant; tags: N-terminal GST; dsDNA, one strand shown
Outline: as §1

SPIB = SPIB (Homo sapiens, UniProt Q01892 1-262); conditions: protein: recombinant; tags: N-terminal GST; dsDNA, one strand shown
Sequence of SPIB (Q01892 whole entry): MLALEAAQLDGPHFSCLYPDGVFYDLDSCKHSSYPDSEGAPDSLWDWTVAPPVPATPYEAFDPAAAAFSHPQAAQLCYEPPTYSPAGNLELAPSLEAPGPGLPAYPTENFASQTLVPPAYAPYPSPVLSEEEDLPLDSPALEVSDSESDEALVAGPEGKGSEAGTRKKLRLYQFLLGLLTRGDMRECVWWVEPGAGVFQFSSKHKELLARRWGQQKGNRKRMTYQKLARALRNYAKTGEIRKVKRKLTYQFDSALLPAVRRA
Outline: as §1

ELK3 = molecular target: T6, ELK3 (Homo sapiens, UniProt P41970 1-407); conditions: protein: recombinant; tags: N-terminal GST; dsDNA, one strand shown
T6 sequence: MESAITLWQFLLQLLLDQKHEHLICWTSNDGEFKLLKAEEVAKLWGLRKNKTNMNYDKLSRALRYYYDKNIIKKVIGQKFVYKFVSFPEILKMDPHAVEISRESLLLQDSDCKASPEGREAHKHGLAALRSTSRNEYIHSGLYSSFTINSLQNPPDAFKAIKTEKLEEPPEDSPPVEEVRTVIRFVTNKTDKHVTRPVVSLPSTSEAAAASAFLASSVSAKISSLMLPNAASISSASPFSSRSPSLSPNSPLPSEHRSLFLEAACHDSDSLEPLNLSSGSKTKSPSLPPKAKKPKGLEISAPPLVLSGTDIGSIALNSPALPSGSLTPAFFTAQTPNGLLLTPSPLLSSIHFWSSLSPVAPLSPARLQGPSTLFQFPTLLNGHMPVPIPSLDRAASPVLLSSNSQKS
Outline: as §1

FEV = molecular target: T7, FEV (Homo sapiens, UniProt Q99581 1-238); conditions: protein: recombinant; tags: N-terminal GST; dsDNA, one strand shown
T7 sequence: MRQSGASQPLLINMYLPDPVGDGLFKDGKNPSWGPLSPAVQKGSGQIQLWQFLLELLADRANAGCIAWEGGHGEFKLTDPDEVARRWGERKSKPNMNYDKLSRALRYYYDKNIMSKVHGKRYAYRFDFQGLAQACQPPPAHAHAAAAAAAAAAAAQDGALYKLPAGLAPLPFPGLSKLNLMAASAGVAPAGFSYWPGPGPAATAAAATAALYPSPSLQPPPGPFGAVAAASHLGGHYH
Outline: as §1

ETV5 = ETV5 (Homo sapiens, UniProt P41161 1-510); conditions: protein: recombinant; tags: N-terminal GST; dsDNA, one strand shown
Sequence of ETV5 (P41161 whole entry): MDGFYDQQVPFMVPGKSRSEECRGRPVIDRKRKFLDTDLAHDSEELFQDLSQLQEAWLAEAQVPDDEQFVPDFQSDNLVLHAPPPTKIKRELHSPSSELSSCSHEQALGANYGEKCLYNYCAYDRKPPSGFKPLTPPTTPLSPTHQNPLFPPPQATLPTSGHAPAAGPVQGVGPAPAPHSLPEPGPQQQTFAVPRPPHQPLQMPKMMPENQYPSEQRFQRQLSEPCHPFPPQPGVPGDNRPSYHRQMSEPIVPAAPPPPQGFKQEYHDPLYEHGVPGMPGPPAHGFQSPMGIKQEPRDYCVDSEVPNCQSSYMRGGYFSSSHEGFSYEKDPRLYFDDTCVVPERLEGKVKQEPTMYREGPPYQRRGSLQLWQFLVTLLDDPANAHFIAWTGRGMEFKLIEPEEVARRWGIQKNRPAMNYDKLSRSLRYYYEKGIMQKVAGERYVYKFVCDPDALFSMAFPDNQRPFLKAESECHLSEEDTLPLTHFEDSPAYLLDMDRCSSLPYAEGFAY
Outline: as §1

HSF1 = HSF1 (Homo sapiens, UniProt Q00613 1-529); conditions: protein: recombinant; tags: N-terminal GST; chain copies: 3; dsDNA, one strand shown
Sequence of HSF1 (Q00613 whole entry): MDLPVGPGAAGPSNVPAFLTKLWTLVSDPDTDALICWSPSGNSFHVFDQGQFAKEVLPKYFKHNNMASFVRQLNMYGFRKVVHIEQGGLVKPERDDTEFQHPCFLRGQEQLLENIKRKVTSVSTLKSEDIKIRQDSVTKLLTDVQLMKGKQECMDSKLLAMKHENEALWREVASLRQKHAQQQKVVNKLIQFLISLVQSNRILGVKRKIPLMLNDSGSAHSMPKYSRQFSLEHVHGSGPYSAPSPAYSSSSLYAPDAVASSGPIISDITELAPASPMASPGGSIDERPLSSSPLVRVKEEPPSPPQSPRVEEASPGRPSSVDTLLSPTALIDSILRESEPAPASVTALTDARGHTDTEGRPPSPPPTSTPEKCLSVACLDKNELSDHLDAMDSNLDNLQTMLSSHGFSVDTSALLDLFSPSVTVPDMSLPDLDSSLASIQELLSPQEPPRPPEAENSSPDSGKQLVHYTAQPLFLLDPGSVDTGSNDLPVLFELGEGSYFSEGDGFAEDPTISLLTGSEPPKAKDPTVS
Outline: as §1

SPIC = molecular target: T8, SPIC (Homo sapiens, UniProt Q8N5J4 1-248); conditions: protein: recombinant; tags: N-terminal GST; dsDNA, one strand shown
T8 sequence: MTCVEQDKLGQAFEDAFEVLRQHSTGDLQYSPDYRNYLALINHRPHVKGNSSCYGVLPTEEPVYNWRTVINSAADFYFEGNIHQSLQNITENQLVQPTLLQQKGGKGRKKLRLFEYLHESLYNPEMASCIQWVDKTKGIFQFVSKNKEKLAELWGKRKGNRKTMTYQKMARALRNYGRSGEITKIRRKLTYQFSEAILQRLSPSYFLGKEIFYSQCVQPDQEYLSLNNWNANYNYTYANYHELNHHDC
Outline: as §1

ELF4 = ELF4 (Homo sapiens, UniProt Q99607 1-663); conditions: protein: recombinant; tags: N-terminal GST; dsDNA, one strand shown
Sequence of ELF4 (Q99607 whole entry): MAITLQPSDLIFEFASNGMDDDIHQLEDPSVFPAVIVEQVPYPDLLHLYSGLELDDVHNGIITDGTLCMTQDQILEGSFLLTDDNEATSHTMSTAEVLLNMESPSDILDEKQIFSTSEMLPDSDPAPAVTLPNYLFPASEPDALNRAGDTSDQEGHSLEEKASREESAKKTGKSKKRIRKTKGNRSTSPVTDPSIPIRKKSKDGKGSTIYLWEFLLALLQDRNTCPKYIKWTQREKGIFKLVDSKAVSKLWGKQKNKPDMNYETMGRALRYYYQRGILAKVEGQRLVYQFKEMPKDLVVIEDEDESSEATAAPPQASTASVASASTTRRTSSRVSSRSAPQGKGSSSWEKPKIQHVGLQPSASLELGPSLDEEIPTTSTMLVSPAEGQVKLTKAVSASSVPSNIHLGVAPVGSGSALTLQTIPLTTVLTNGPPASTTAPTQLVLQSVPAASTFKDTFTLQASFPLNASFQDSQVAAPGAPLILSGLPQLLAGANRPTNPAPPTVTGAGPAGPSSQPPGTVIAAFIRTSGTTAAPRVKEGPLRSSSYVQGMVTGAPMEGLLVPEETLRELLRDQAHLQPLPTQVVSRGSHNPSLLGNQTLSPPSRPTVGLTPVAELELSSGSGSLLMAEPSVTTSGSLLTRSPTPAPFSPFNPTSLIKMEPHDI
Outline: as §1

ELK4 = molecular target: T9, ELK4 (Homo sapiens, UniProt P28324-2 1-405); conditions: protein: recombinant; tags: N-terminal GST; dsDNA, one strand shown
T9 sequence: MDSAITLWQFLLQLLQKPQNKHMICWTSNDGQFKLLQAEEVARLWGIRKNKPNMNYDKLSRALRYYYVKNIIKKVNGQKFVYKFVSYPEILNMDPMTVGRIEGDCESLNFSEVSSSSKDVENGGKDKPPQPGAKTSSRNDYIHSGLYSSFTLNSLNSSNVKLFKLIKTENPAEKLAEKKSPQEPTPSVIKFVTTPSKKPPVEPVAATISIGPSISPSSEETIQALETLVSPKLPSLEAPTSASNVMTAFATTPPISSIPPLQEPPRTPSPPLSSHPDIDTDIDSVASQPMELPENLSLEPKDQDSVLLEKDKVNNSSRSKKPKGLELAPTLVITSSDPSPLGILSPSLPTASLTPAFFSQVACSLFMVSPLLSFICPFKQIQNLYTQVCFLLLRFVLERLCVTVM
Outline: as §1

ETV2 = molecular target: T10, ETV2 (Homo sapiens, UniProt O00321 1-342); conditions: protein: recombinant; tags: N-terminal GST; dsDNA, one strand shown
T10 sequence: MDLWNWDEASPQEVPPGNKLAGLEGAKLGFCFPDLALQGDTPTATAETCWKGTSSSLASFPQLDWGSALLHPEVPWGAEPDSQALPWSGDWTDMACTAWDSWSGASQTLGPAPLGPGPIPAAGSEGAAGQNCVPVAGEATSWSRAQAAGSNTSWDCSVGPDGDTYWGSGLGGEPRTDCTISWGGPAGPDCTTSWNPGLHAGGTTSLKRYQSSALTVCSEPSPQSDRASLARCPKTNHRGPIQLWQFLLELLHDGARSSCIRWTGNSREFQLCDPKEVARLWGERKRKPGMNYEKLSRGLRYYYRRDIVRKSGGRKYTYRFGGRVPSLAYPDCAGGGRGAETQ
Outline: as §1

ELF3 = molecular target: T11, ELF3 (Homo sapiens, UniProt P78545 1-371); conditions: protein: recombinant; tags: N-terminal GST; dsDNA, one strand shown
T11 sequence: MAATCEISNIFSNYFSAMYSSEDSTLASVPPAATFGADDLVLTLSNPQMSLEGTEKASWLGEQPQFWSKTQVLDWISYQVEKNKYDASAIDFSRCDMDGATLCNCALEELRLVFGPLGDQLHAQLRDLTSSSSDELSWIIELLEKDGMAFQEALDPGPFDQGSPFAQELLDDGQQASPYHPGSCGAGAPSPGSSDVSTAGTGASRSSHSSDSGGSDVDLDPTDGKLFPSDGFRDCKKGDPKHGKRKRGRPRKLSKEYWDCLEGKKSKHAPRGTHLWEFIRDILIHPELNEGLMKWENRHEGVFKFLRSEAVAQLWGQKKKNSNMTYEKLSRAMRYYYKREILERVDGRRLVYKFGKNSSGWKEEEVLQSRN
Outline: as §1

CRX = CRX (Homo sapiens, UniProt O43186 1-299); conditions: protein: recombinant; tags: N-terminal GST; dsDNA, one strand shown
Sequence of CRX (O43186 whole entry): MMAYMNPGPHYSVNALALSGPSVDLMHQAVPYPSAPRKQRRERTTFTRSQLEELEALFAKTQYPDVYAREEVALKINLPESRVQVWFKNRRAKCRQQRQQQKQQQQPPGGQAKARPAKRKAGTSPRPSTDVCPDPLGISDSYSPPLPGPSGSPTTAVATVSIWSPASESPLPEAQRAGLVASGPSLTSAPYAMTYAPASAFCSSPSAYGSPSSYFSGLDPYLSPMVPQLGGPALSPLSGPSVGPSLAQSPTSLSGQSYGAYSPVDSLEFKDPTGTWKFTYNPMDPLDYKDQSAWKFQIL
Outline: as §1

ETV1 = ETV1 (Homo sapiens, UniProt P50549 1-477); conditions: protein: recombinant; tags: N-terminal GST; dsDNA, one strand shown
Sequence of ETV1 (P50549 whole entry): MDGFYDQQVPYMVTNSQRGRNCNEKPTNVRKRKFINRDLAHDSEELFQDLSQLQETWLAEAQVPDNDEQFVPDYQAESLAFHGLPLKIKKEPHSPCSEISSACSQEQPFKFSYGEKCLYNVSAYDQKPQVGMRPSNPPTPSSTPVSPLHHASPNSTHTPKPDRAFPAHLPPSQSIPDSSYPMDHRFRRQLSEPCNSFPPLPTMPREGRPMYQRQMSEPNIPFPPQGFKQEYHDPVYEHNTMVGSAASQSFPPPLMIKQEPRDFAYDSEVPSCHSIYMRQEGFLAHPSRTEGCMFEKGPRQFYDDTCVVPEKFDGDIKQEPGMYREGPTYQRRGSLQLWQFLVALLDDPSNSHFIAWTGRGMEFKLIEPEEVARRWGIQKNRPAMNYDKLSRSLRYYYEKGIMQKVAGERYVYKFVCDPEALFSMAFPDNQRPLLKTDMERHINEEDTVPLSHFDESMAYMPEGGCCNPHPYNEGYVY
Outline: as §1

Sequence: ATCTAG
- binding signal (FLI1): 1.12 fold enrichment (6-mer frequency, TF over GST control)
- binding signal (ELK1): 1.16 fold enrichment (6-mer frequency, TF over GST control)
- binding signal (GABPA): 1.12 fold enrichment (6-mer frequency, TF over GST control)
- binding signal (ERG): 1.1 fold enrichment (6-mer frequency, TF over GST control)
- binding signal (ELF1): 1.1 fold enrichment (6-mer frequency, TF over GST control)
- binding signal (EHF): 1.14 fold enrichment (6-mer frequency, TF over GST control)
- binding signal (SPI1): 1.14 fold enrichment (6-mer frequency, TF over GST control)
- binding signal (SPIB): 1.2 fold enrichment (6-mer frequency, TF over GST control)
- binding signal (ELK3): 1.23 fold enrichment (6-mer frequency, TF over GST control)
- binding signal (FEV): 1.04 fold enrichment (6-mer frequency, TF over GST control)
- binding signal (ETV5): 1 fold enrichment (6-mer frequency, TF over GST control)
- binding signal (HSF1): 2.66 fold enrichment (6-mer frequency, TF over GST control)
- binding signal (SPIC): 1.19 fold enrichment (6-mer frequency, TF over GST control)
- binding signal (ELF4): 1.09 fold enrichment (6-mer frequency, TF over GST control)
- binding signal (ELK4): 1.27 fold enrichment (6-mer frequency, TF over GST control)
- binding signal (ETV2): 1.06 fold enrichment (6-mer frequency, TF over GST control)
- binding signal (ELF3): 1.24 fold enrichment (6-mer frequency, TF over GST control)
- binding signal (CRX): 1.7 fold enrichment (6-mer frequency, TF over GST control)
- binding signal (ETV1): 1.03 fold enrichment (6-mer frequency, TF over GST control)
